# Results reported in PubChem BioAssay (EPA / NIEHS).
# Calls of active or inactive are those of the source. Rule for the calls: active = hit-call score of the fitted dose curve at least 0.9, where 1 is the maximum; inactive = score below 0.9.
# Experiment: CEETOX_H295R_CORTISOL: CeeTox H295R High-throughput Steroidogenesis Assay for Cortisol (AID 2283438);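 note: cortisol secreted into medium quantified by LC-MS/MS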
# Details: actives raise or lower the signal
# Method: CEETOX_H295R is a cell-based, multiplexed-readout assay that uses H295R, a human adrenal gland cell line, with measurements taken at 48 hours after chemical dosing in a 96-well plate.CEETOX_H295R_CORTISOL is one of 23 assay component(s) measured or calculated from the CEETOX_H295R assay. It is designed to make measurements of hormone induction, a form of inducible reporter, as detected with absorbance signals by HPLC-MS-MS technology.Data from the assay component CEETOX_H295R_CORTISOL was analyzed into 1 assay endpoint. This assay endpoint, CEETOX_H295R_CORTISOL, was analyzed with bidirectional fitting relative to DMSO as the negative control and baseline of activity. Using a type of inducible reporter, gain or loss-of-signal activity using HPLC-MS-MS was used to understand synthesis of Cortisol in H295R cell line at 48hr of chemical exposure. To generalize the intended target to other relatable targets, this assay endpoint is annotated to the steroid hormone intended target family, where the subfamily is glucocorticoids.
# Cell culture and media preparation procedures were conducted in accordance with OECD Test No. 456 guidelines, with minor modifications. H295R cells (ATCC CRL-2128) were expanded for 5 passages and frozen in batches in liquid nitrogen. Prior to the steroidogenesis assay, H295R cells were thawed and passed at least 4 times. The maximum passage was 10. Cells were maintained in a 1:1 mixture of DMEM/F12 supplemented with 5ml/L ITS+ Premix (BD Bioscience) and 12.5 ml/L Nu-Serum (BD Bioscience). After seeding cells into 96-well plates at 50-60% confluency, cells were allowed to adhere overnight. Prior to chemical testing, culture medium was replaced with 175 uL medium containing 10 uM forskolin to stimulate steroidogenesis for 48 hours. Following prestimulation, forskolin medium was replaced with medium containing test chemical solubilized in DMSO (ensuring a final concentration of 0.1% DMSO). Test chemicals were incubated for 48 hours, then the medium was removed and split into 2 vials containing approximately 75uL each, and stored at -80 C prior to hormone analysis. For steroid quantification, media samples were shipped to OpAns, LLC (Durham, NC) on dry ice, and samples were thawed to room temperature prior to liquid-liquid extraction. Steroid hormones were extracted from media samples using methyl tertbutyl ether (MTBE). An extra derivatization with dansyl chloride was included for estrogen (estrone and estradiol) detection only. Steroid hormones were separated by HPLC, eluted using a reverse phase C18 gradient with electrospray positive ionization, followed by quantification by tandem mass spectrometry (MS/MS). Data were acquired on a MassHunter Workstation Acquisition version B03.01 (Agilent Technologies, Inc.) and processed using MassHunter Quantitative Analysis for QQQ. Accuracy was determined for each hormone analyte from 3 standards to determine upper and lower limits of quantification (ULOQ and LLOQ, respectively) using a 7-point standard curve. Precision and accuracy of the extraction and quantification methods were calculated as the percent relative standard deviation (%RSD) of the spiked standards and percent spiked standard recovered, respectively. The goal was to achieve 100% accuracy (i.e., recover all spiked-in standard at quantification with minimal loss during run time) and good precision (i.e., have %RSD <15% to ensure reproducibility). Test medium was removed following chemical exposure, and cell viability was evaluated in the same wells by MTT. MTT procedures were as follows: after removal of test medium, 500 uL of 0.5 mg/ml of 3-[4,5-dimethylthiazol-2-y]2,5-diphenyltetrazoliumbromide solution was added to the cells. Following a 4-hour incubation at 37 C and 5% CO2 to allow formazan-crystal formation, the MTT solution was removed and blue formazan salt crystals were solubilized using 500uL anhydrous isopropanol with shaking for 20 minutes. […]
SMILES,outcome,AC50
C[C@]12C[C@H](O)[C@H]3[C@@H](CCC4=CC(=O)CC[C@@]43C)[C@@H]1CC[C@@H]2C(=O)CO,inactive,
S=C(S)NCCNC(=S)S.[Mn+2].[S-]C([S-])=NCCN=C([S-])[S-].[Zn+2],inactive,
CCCCC(CC)CN1C(=O)C2C3C=CC(C3)C2C1=O (stereo not given),inactive,
CCOC(=O)C(C)Oc1ccc(Oc2cnc3cc(Cl)ccc3n2)cc1 (stereo not given),inactive,
CCCCCOC(=O)COc1cc(N2C(=O)C3=C(CCCC3)C2=O)c(F)cc1Cl,inactive,
O=C(Nc1ccc([N+](=O)[O-])cc1Cl)c1cc(Cl)ccc1O,inactive,
CC(C)(C)[C@@H](O)[C@@H](Cc1ccc(Cl)cc1)n1cncn1,,5000 nM (active)
CC1(C)C(C=C(Cl)Cl)C1C(=O)OCc1cccc(Oc2ccccc2)c1 (stereo not given),inactive,
CCCN(CCC)C(=O)SCC,inactive,
CCOC(=O)c1ccc(O)cc1,inactive,
c1ccc2[nH]c(-c3cscn3)nc2c1,inactive,
S=C([S-])NCCNC(=S)[S-].[Mn+2],inactive,
CCCCOC(=O)[C@@H](C)Oc1ccc(Oc2ccc(C(F)(F)F)cn2)cc1,inactive,
C#C[C@]1(O)CC[C@H]2[C@@H]3CCC4=CC(=O)CC[C@@H]4[C@H]3CC[C@@]21CC,,2400 nM (active)
C=CCOC(Cn1ccnc1)c1ccc(Cl)cc1Cl (stereo not given),,159 nM (active)
CN(C)C(=O)Nc1ccc(Cl)c(Cl)c1,inactive,
CC(=O)S[C@@H]1CC2=CC(=O)CC[C@]2(C)[C@H]2CC[C@@]3(C)[C@@H](CC[C@@]34CCC(=O)O4)[C@H]12,,1830 nM (active)
Oc1ccc(C(c2ccc(O)cc2)C(Cl)(Cl)Cl)cc1,,399 nM (active)
C#CCOC(=O)[C@@H](C)Oc1ccc(Oc2ncc(Cl)cc2F)cc1,inactive,
CSC(=O)c1cccc2nnsc12,inactive,
